Hits are enriched below; roughly 8.7% of the tested compounds scored in any of these assays.
Pf growth 96h – P. falciparum growth inhibition at 96 hours. P. falciparum luciferase reporter growth, 96 h. Potency, µM (top dose mostly 28.7 µM), for the others: top-dose activity change, negative = inhibition, hits mostly inhibitors. 320,000 tested, 6.9% active
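Compounds incubated with erythrocytes infected by luciferase-expressing P. falciparum (2% hematocrit, 0.05% parasitemia final) for 96 hours, 37 C in 5% CO2. Growth inhibition scored as decreased luciferase luminescence.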
Pf growth 48h – P. falciparum growth inhibition at 48 hours (one generation); P. falciparum luciferase growth in erythrocytes, 48 h; Potency, µM (highest dose often 28.7 µM), without a hit: top-dose activity change, negative = inhibition, hits mostly inhibitors; 310,000 tested, 5.9% active
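A one-generation exposure of luciferase-tagged malaria parasites in RPMI 1640/Albumax erythrocyte culture, 37 C and 5% CO2. Inhibition is inferred from decreased luminescence after adding detection reagent.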
Vaccinia Venus – vaccinia inhibition (Venus reporter) | Potency, µM (doses to about 36.5 µM), inactives show at the highest dose activity change, negative = inhibition, actives largely listed as inhibitors | Vaccinia virus Venus reporter expression, fluorescence | 330,000 tested, 0.46% active; calls by dose curve; tested in A549 cells; further: nearly all actives have a fitted effect of over 30% in size
VACV mCherry inh – inhibitors of vaccinia virus infection (mCherry reporter signal). Vaccinia virus mCherry reporter infection, fluorescence. Potency, µM (top dose mostly 36.5 µM), for the others: top-dose activity change, negative = inhibition, actives largely listed as inhibitors. 310,000 tested, 0.63% active. AID 720579; calls by dose curve; tested in A549 cells; further: nearly all actives have a fitted effect of over 35% in size
AMA1 RON2 block – disrupts binding of P. falciparum AMA1 to RON2 | AlphaScreen AMA1-biotinylated RON2 peptide binding | Potency, µM (series often up to 58.2 µM), without a hit: at the top dose activity change, negative = inhibition, most hits filed as inhibitors | 360,000 tested, 0.2% active | AID 720542;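 further: 0% = vehicle wells and -100% = peptide control; nearly all actives have a fitted effect of over 45% in size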
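AMA1 (3D7) with his tag at 25 nM final met compounds first, then biotinylated RON2 peptide at 25 nM; detection used donor plus acceptor beads, 10 µg/mL apiece, read by AlphaScreen after 30 min at room temperature.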
Starred values were filed as active, the others as inactive; ! = a repeat was not active; [ ] = another dose, or the depositor's remark. Unless noted, the call rests on the fitted dose curve; in most records, active means well fitted curve in the direction sought with a large enough effect; inconclusive means small, poorly fitted or top-dose-only effect, or another doubt; inactive means no such curve, though single readings can be large; an effect the other way counts as inactive or inconclusive. Unless noted, on the % scale 0 is the no-effect control and ±100 the full control effect; potency means the concentration at half of the fitted maximal effect.

Screening CCOc1ccc2[nH]c(=O)c(CN(Cc3cccs3)Cc3nnnn3C(C)(C)C)cc2c1 returned Pf growth 96h 18.9%, Pf growth 48h 11.7µM*, Vaccinia Venus -18.2%, VACV mCherry inh -17.5% and AMA1 RON2 block 1.6%.
Screening COC(=O)C1CCN(Cc2ccc3c(c2)CN(C(=O)c2ccc(-n4cnnn4)cc2)CCO3)CC1 returned Vaccinia Venus 2.2% and VACV mCherry inh 5.3%.
For COc1ccc(CCN(C)C2CCCN(S(=O)(=O)c3ccccc3F)C2)cc1OC (stereo not given) the results were Pf growth 96h 13.1µM*, Pf growth 48h inconclusive and AMA1 RON2 block -5.7%.
For CC(C)(C)OC(=O)N[C@H](C(=O)OC(C)(C)C)c1ccc2c(c1)OCO2 the results were Pf growth 96h inconclusive, Pf growth 48h 11.7µM*, Vaccinia Venus -10.9%, VACV mCherry inh inactive and AMA1 RON2 block inconclusive.
CC(C)N(C(=O)[C@H]1C[C@H](CC(=O)NCCCN(C)C)C(=O)N2CCc3c([nH]c4cc(-c5ccco5)ccc34)[C@]12C)C(C)C was read as Vaccinia Venus inconclusive, VACV mCherry inh 10µM* and AMA1 RON2 block -28.8%.
Screening O=C(CNC(=O)c1cccc(F)c1)N/N=C/c1cc(Br)ccc1OC(=O)/C=C/c1ccco1 returned Pf growth 96h 13.1µM*, Pf growth 48h 13.1µM* and AMA1 RON2 block 49.3%.
For Cc1ccc(S(=O)(=O)N2CCN(C(=O)c3n[nH]c(=O)c4ccccc34)CC2)c(C)c1 the results were Pf growth 96h inconclusive, Pf growth 48h inconclusive and AMA1 RON2 block -10.0%.
`Cc1onc(-c2ccccc2Cl)c1C(=O)Oc1ccccc1F` gave Vaccinia Venus -11.4% and VACV mCherry inh -11.7%.
`Brc1ccc(/C=C2\C=Cc3ccccc32)cc1` gave Vaccinia Venus 11.5% and VACV mCherry inh -2.3%.
`NC(=O)c1nsc(C(=O)N(c2ccccc2)C(C(=O)NC2CCCC2)c2ccncc2)c1N` (stereo not given) gave Pf growth 96h 17.8%, Pf growth 48h 29.4%, Vaccinia Venus -4.7%, VACV mCherry inh 3.6% and AMA1 RON2 block -0.2%.
O=C(C1=C[C@@H](C2CCCCC2)C[C@@H](OCCCCO)O1)N1CCN(Cc2ccc3c(c2)OCO3)CC1 was read as Pf growth 96h 6.57µM*, Pf growth 48h inconclusive, Vaccinia Venus -23.5%, VACV mCherry inh -19.2% and AMA1 RON2 block -14.9%.
Screening CC(C)(C)[C@@H]1C=C(C(=O)Nc2ccccc2)O[C@H](OCc2ccc(CO)cc2)C1 returned Pf growth 96h 8.28µM*, Pf growth 48h inconclusive, Vaccinia Venus -15.1%, VACV mCherry inh inactive and AMA1 RON2 block -0.4%.
For O=C1C(=O)c2ccccc2C(O)=C1C1CCC(c2ccc(Cl)cc2)CC1 (stereo not given) the results were Pf growth 96h 0.0005µM*, Pf growth 48h 0.0006µM*!, Vaccinia Venus -15.8%, VACV mCherry inh inactive and AMA1 RON2 block -11.9%.
For CCOc1ccc(N2CSC3=C(C#N)C(c4ccco4)CC(=O)N3C2)cc1 (stereo not given) the results were Pf growth 96h inconclusive, Vaccinia Venus -6.8%, VACV mCherry inh -3.7% and AMA1 RON2 block -5.0%.
For COc1ccccc1C(=O)NC(=O)OCCn1c(C)cnc1[N+](=O)[O-] the results were Pf growth 96h 9.28µM*, Pf growth 48h -11.0%, Vaccinia Venus 5.0%, VACV mCherry inh 9.4% and AMA1 RON2 block -5.8%.
For CCOC(=O)N1CCN(c2cc(NCCC(=O)O)c3c4c(onc24)-c2ccccc2C3=O)CC1 the results were Pf growth 96h -4.7%, Pf growth 48h 8.28µM*, Vaccinia Venus 428.9%, VACV mCherry inh 43.6% and AMA1 RON2 block inconclusive.
For BrC(/C=C\c1ccccc1)=N/Nc1nc(N2CCOCC2)nc(N2CCOCC2)n1 the results were Pf growth 96h inconclusive, Pf growth 48h inconclusive and AMA1 RON2 block 9.6%.
Oc1ccc(-c2cnns2)c(O)c1 was read as Pf growth 96h 11.7µM*, Pf growth 48h 10.4µM*, Vaccinia Venus -10.8%, VACV mCherry inh -9.1% and AMA1 RON2 block 16.4%.
Screening O=C(c1ccc(CNS(=O)(=O)c2ccc(Br)cc2)cc1)N1CCC2(CC1)OCCO2 returned Pf growth 96h inconclusive, Pf growth 48h inconclusive, Vaccinia Venus -8.3%, VACV mCherry inh -15.4% and AMA1 RON2 block 20.9%.
Screening CCC(Oc1ccc(C)cc1)C(=O)Nc1ccc(S(=O)(=O)Nc2cc(C)on2)cc1 (stereo not given) returned Pf growth 96h 8.28µM*, Pf growth 48h 7.8%, Vaccinia Venus -1.0%, VACV mCherry inh 8.2% and AMA1 RON2 block -3.0%.
For COCCN(C(=O)CNC(=O)c1ccco1)C(C(=O)NC1CCCC1)c1ccccc1F (stereo not given) the results were Pf growth 96h 11.5%, Pf growth 48h 24.5%, Vaccinia Venus -8.9%, VACV mCherry inh -2.5% and AMA1 RON2 block 11.3%.
`COc1cccc(O)c1CN1CCCC(C(=O)c2ccccc2SC)C1` (stereo not given) gave Pf growth 96h -0.4%, Pf growth 48h inconclusive, Vaccinia Venus 3.7%, VACV mCherry inh -2.4% and AMA1 RON2 block -5.1%.
Cc1c(Cl)cccc1NC(=O)CNS(=O)(=O)c1cccs1 was read as Vaccinia Venus 8.7% and VACV mCherry inh -2.6%.
Screening NNc1ccc2c(C(F)(F)F)cc(C(F)(F)F)nc2n1 returned Pf growth 96h 15.4%, Pf growth 48h inconclusive, Vaccinia Venus -5.0%, VACV mCherry inh -6.2% and AMA1 RON2 block 100.0%.
Cc1cc(C)n(-c2ccc(NC(=O)C3CCN(Cc4cc(C)c(C)o4)CC3)cc2)n1 was read as Pf growth 96h -1.6%, Pf growth 48h inconclusive, Vaccinia Venus -10.4%, VACV mCherry inh -1.7% and AMA1 RON2 block 3.4%.
`CCc1ccc(OCC(=O)NC(=S)Nc2ccc(C(=O)O)cc2)cc1` gave Pf growth 96h 1.7%, Pf growth 48h 13.7%, Vaccinia Venus -3.5%, VACV mCherry inh 5.3% and AMA1 RON2 block 10.6%.
Screening Cc1cc(OCC(=O)Nc2ccc(C(=O)OC3CCCCC3)cc2)cc(C)c1Cl returned Vaccinia Venus 10.3% and VACV mCherry inh 8.4%.
Screening CC1(C)Cc2ccccc2C2=NNC(=O)C2=N1 returned Pf growth 96h 15.0%, Pf growth 48h inconclusive, Vaccinia Venus 28.2µM*, VACV mCherry inh inconclusive and AMA1 RON2 block 19.7%.
For Cc1ccc(OCC(=O)Nc2nc(-c3ccc(Br)cc3)ns2)cc1 the results were Vaccinia Venus -15.5% and VACV mCherry inh -4.9%.
`Cn1ccnc1SCCNC(=O)CCc1nnc(CCc2ccccc2)o1` gave Pf growth 96h 10.4µM*, Pf growth 48h 12.7%, Vaccinia Venus -7.2%, VACV mCherry inh -3.6% and AMA1 RON2 block 17.6%.
Screening COc1cccc(-c2nn(-c3ccc(C)cc3)cc2C(=O)NCC(c2cccs2)N2CCOCC2)c1 (stereo not given) returned Pf growth 96h inconclusive, Pf growth 48h 3.29µM*, Vaccinia Venus -23.8%, VACV mCherry inh -26.9% and AMA1 RON2 block -5.4%.

Bioassay records (PubChem BioAssay)
